Experiment [1] is described as follows: inhibitors of TNFa-induced NFkB p65 translocation, primary screen, imaging, HUVEC, MLSMR starter and 10KST1 sets (AID 438;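 active = inhibition above 20% together with a positive visual image hit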;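 also: compound added about 3h40 before a 20 min TNFalpha stimulation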;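 as to inhibition: signal is the nuclear over cytoplasmic p65 intensity ratio per well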). The note with it: HUVEC TNFa-induced p65 nuclear translocation; cell count: measured here: nuclei count (cytotoxicity indicator), at 2.08 µM; inhibition: at 2 µM, stronger effect = higher value, 0% TNFa-plus-vehicle, 100% no-TNFa wells.
Experiment [2] is described as follows: inhibitors of mutant huntingtin aggregation, primary screen, imaging, exon1htt(103Q)mCFP cells, high-content imaging (AID 483;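 active = visual image review flags a hit and inhibition of aggregation exceeds 20%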;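 also: compound exposure lasted 3 days before fixation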;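 as to nuclei count: percent of the per-plate median nuclei count of sample wells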). The note with it: exon1htt(103Q)mCFP cell line, aggregate imaging, at 2 µM; inhibition of aggregation: stronger effect = higher value; nuclei count: measured here: cell count, toxicity.
The nature of experiment [3]: inhibitors of E-selectin induction by TNFa, primary screen, imaging, HUVEC, immunofluorescence, MLSMR starter and 10KST1 sets (AID 487;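 active = visually confirmed hit in the image check and inhibition above 20%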;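 as to inhibition: signal is fraction of cell area covered by stained E-selectin grains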;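 as to nuclei count: 100% = median nuclei count of all wells on the same plate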). The following applies: HUVEC TNFalpha-induced E-selectin immunofluorescence imaging, at 2 µM; inhibition: stronger effect = higher value; nuclei count: measured here: cell number, toxicity.
Experiment [4] has as its target Voltage-gated potassium channel subunit beta-2 (Rattus norvegicus) (UniProt P62483). Kind of experiment: KvBeta enzyme negative modulators, primary screen, biochemical, NADPH fluorescence (AID 622;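 active = fluorescence slope higher than the sample average by over 3 SD, cut at about -0.22 in these data, passing the limit was not always enough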;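 also: slope of raw intensity against log time taken from 70 to 1610 s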). The following applies: recombinant KvBeta, 4-cyanobenzaldehyde reduction, at 10 µM, stronger effect = higher value.
Experiment [5] shares this target. Kind of experiment: KvBeta positive modulators, primary screen, biochemical, NADPH fluorescence (AID 623).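 Also: fluorescence intensity change per second fitted from 20 to 320 s.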 The following applies: Recombinant KvBeta, NADPH fluorescence decrease slope, 10 min; at 10 µM; stronger effect = lower value.
Experiment [6] deals with Alpha-2C adrenergic receptor (Homo sapiens) (UniProt P18825). Description: modulators of alpha2C/GIRK thallium flux, primary screen, cell-based, HEK293 alpha2C/GIRK1/2 (AID 624;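 active = fluorescence slope after compound addition differing from the mean of all screened samples at 99.7% confidence, in either direction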;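 also: slope of fluorescence ratio to pre-addition baseline per second over 15 to 24 s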). The following applies: thallium flux BTC fluorescence, at 10 µM, actives lie on both sides.
Experiment [7] is described as follows: inhibitors of Sendai virus-induced IRF3 signaling, primary screen, TLR/RLR signaling modifier project, cell-based, Sendai virus stimulus, luciferase, 10K MLSCN set (AID 602276;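 active = inhibition at or above 50% at 10 µM; inactive = inhibition below 50%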;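 also: firefly luciferase from ISG56 promoter only with Renilla not read in this screen; 0% = Sendai virus plus DMSO and 100% = medium plus DMSO without virus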). The following applies: HEK293 RL24 IRF3 luciferase reporter, at 10 µM, stronger effect = higher value.
Experiment [8] can be described thus: inhibitors of poly I:C-induced TLR3 signaling, primary screen, cell-based, poly I:C stimulus, luciferase, 10K MLSCN set (AID 602277;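 active = inhibition of the reporter signal at or above 50%; inactive = inhibition below 50%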). The note with it: HEK293-TLR3 RL24 IRF3 luciferase reporter, at 10 µM, stronger effect = higher value.

SMILES strings stand for the structures. The source made the active and inactive calls.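 The calls were made as follows, unless noted: active = NADPH fluorescence slope more negative than the mean of all samples by about 3 SD, 99.7% confidence; inactive = the rest.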

Sequence of Voltage-gated potassium channel subunit beta-2 (Rattus norvegicus) (P62483 whole entry, looked up): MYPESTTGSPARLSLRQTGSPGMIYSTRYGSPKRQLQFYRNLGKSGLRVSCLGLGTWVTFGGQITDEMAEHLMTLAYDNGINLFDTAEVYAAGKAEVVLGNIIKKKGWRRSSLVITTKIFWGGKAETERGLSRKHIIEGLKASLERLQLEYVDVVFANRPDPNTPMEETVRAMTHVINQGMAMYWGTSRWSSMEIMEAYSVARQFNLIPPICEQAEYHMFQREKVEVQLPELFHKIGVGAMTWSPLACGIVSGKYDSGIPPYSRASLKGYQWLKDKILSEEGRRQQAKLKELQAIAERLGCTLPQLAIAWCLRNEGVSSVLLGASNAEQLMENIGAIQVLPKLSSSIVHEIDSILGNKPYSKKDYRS
Sequence of Alpha-2C adrenergic receptor (Homo sapiens) (P18825 whole entry, looked up): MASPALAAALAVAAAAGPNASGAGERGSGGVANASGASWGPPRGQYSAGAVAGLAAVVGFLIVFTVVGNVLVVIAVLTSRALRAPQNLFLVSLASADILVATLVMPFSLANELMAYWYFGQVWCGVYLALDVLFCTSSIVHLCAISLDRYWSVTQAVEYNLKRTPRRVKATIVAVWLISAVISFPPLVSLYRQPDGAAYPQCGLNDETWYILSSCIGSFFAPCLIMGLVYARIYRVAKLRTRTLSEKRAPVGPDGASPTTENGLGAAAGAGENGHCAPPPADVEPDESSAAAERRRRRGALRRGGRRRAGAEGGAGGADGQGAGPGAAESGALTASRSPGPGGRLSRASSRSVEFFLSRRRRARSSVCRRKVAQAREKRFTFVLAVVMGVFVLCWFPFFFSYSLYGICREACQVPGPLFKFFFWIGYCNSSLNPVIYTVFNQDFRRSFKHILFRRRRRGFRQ

In the case of `CCOc1ccc(NC(=O)CN2CCN(CC(=O)c3ccc(OCC)cc3)CC2)cc1`, the cell count in experiment [1] stood at 418. In addition, the inhibition in experiment [1] was 2.1% (inactive); in experiment [3] it was -73% (inactive); in experiment [7], 10.7% (inactive); in experiment [8], 24.5% (inactive). For the same compound, the inhibition of aggregation in experiment [2] was -16% (inactive). Further, the results for the nuclei count in experiment [2] and in experiment [3] were 110% and 112%, respectively. For the same compound, the fluorescence slope in experiment [4] was -0.397 (inactive). Further, the NADPH fluorescence slope in experiment [5] is -5.5e-05 (inactive). For the same compound, the slope in experiment [6] is 0.00276 (inactive).
In the case of `CCn1c(CSc2nnc(-c3cccnc3)n2-c2ccccc2C)nc2cc(C(=O)O)ccc21`, the cell count in experiment [1] came out at 463. Besides, the inhibition was -13.1% (inactive) in experiment [1], -22.2% (inactive) in experiment [3], 2.24% (inactive) in experiment [7] and 9.03% (inactive) in experiment [8]. The inhibition of aggregation in experiment [2] was 5.1% (inactive). Further, the values for the nuclei count in experiment [2] and in experiment [3] were 101% and 161%, respectively. The fluorescence slope in experiment [4] was -0.509 (inactive). Moreover, the NADPH fluorescence slope in experiment [5] is -0.000162 (inactive). For the same compound, in experiment [6], the slope was 0.00507 (inactive).
Take `CCOc1ccc(N(CC(=O)Nc2ccc(F)c(F)c2)S(=O)(=O)c2c(C)noc2C)cc1`: the cell count in experiment [1] came to 758. Also, the inhibition is -0.6% (inactive) in experiment [1], -35.5% (inactive) in experiment [3], 13% (inactive) in experiment [7] and 30.3% (inactive) in experiment [8]. Also, the inhibition of aggregation in experiment [2] was 25.8% (inactive). The nuclei count was found to be 130% in experiment [2] and 109% in experiment [3]. The fluorescence slope in experiment [4] is -0.521 (inactive). Further, the NADPH fluorescence slope in experiment [5] is -4.9e-05 (inactive). For the same compound, in experiment [6], the slope was 0.00774 (inactive).
With `O=C(C1COc2ccccc2O1)N1CCCC1` (centres undefined), the cell count in experiment [1] stood at 283. Further, the inhibition in experiment [1] was -8.4% (inactive); in experiment [3], -72.5% (inactive); in experiment [7] it was -11.4% (inactive); in experiment [8] it was 3.67% (inactive). Further, the inhibition of aggregation in experiment [2] was 32.8% (active). The nuclei count in experiment [2] worked out at 83.7%; in experiment [3], 99.2%. Also, in experiment [4], the fluorescence slope is -0.332 (inactive). Besides, in experiment [5], the NADPH fluorescence slope was 1.7e-05 (inactive). In addition, in experiment [6], the slope was 0.0093 (inactive).
As to `COC(=O)CCCCC(=O)C1C(=O)CC(C)(C)C(C(=O)OC)C1=O` (centres undefined), the cell count in experiment [1] is 431. Besides, the inhibition is -0.3% (inactive) in experiment [1], -1.3% (inactive) in experiment [3], -9.68% (inactive) in experiment [7] and 3.35% (inactive) in experiment [8]. For the same compound, the inhibition of aggregation in experiment [2] is -13.3% (inactive). Besides, the nuclei count was 96.5% in experiment [2] and 121% in experiment [3]. For the same compound, the fluorescence slope in experiment [4] was -0.49 (inactive). For the same compound, the NADPH fluorescence slope in experiment [5] is 4.5e-05 (inactive). The slope in experiment [6] is 0.00358 (inactive).
As to `CCOC(=O)CSc1nc2cc(C(=O)N3CCC(C(N)=O)CC3)ccc2c(=O)n1-c1ccccc1`, the cell count in experiment [1] was found to be 391. Moreover, the inhibition was 4.8% (inactive) in experiment [1], -26.1% (inactive) in experiment [3], 10.8% (inactive) in experiment [7] and 9.87% (inactive) in experiment [8]. Besides, in experiment [2], the inhibition of aggregation is -5.8% (inactive). Moreover, the figures for the nuclei count in experiment [2] and in experiment [3] were 93.5% and 95.3%, respectively. For the same compound, the fluorescence slope in experiment [4] was -0.37 (inactive). For the same compound, the NADPH fluorescence slope in experiment [5] was -5.8e-05 (inactive). Besides, the slope in experiment [6] is 0.00452 (inactive).
`C(#Cc1ccccc1)Cn1nnc2ccccc21`: the cell count in experiment [1] stood at 288. In addition, the inhibition in experiment [1] is 18% (inactive); in experiment [3] it was -5% (inactive); in experiment [7], -41.6% (inactive); in experiment [8], -170% (inactive). The inhibition of aggregation in experiment [2] is 11.6% (inactive). In addition, the nuclei count in experiment [2] is 73.2%; in experiment [3], 103%. The fluorescence slope in experiment [4] was -0.336 (inactive). The NADPH fluorescence slope in experiment [5] was -2.1e-05 (inactive). The slope in experiment [6] is 0.00582 (inactive).
Regarding `O=C1CCN(C(=O)c2ccccc2)C2CCCCC12` (centres undefined), in experiment [1], the cell count was determined as 511. Also, the inhibition in experiment [1] was -8.7% (inactive); in experiment [3] it was 19.1% (inactive); in experiment [7] it was -7.18% (inactive); in experiment [8] it was 15.9% (inactive). Besides, the inhibition of aggregation in experiment [2] is 4.4% (inactive). Further, the nuclei count in experiment [2] worked out at 41.3%; in experiment [3] it was 81.9%. In addition, the fluorescence slope in experiment [4] was -0.408 (inactive). Also, the NADPH fluorescence slope in experiment [5] was 1.6e-05 (inactive). The slope in experiment [6] was 0.00412 (inactive).
For the compound `CCn1nnnc1SCC(=O)N1CCOCC1`, the cell count in experiment [1] is 707. Also, the inhibition in experiment [1] is 11.3% (inactive); in experiment [3], -0.6% (inactive); in experiment [7] it was 14.6% (inactive); in experiment [8] it was 8.47% (inactive). Further, the inhibition of aggregation in experiment [2] is -2% (inactive). The nuclei count in experiment [2] and in experiment [3] was 122% throughout. Also, in experiment [4], the fluorescence slope was -0.637 (inactive). Moreover, in experiment [5], the NADPH fluorescence slope was 3.1e-06 (inactive). Moreover, the slope in experiment [6] is 0.0034 (inactive).
Take `CCC(=O)N1C(=O)CCN(C(C)=O)c2ccccc21`: the cell count in experiment [1] came out at 454. In addition, the inhibition is 11.3% (inactive) in experiment [1], -39.7% (inactive) in experiment [3], 13.1% (inactive) in experiment [7] and 20.6% (inactive) in experiment [8]. Moreover, the inhibition of aggregation in experiment [2] is -2.5% (inactive). Besides, the results for the nuclei count in experiment [2] and in experiment [3] were 109% and 130%, respectively. Moreover, the fluorescence slope in experiment [4] is -0.381 (inactive). Also, in experiment [5], the NADPH fluorescence slope is 2.5e-05 (inactive). Also, the slope in experiment [6] is 0.0091 (inactive).
In the case of `CN1CCN(c2nc3c(c(=O)[nH]c(=O)n3C)n2CCSc2nc3ccccc3s2)CC1`, the cell count in experiment [1] is 503. For the same compound, the inhibition in experiment [1] is -0.3% (inactive); in experiment [3] it was 30.5% (inactive); in experiment [7] it was 12.4% (inactive); in experiment [8], 33.3% (inactive). For the same compound, the inhibition of aggregation in experiment [2] was 25.5% (inactive). Further, the nuclei count in experiment [2] was 106%; in experiment [3] it was 100%. The fluorescence slope in experiment [4] is -0.578 (inactive). Besides, the NADPH fluorescence slope in experiment [5] was -3e-05 (inactive). Also, in experiment [6], the slope was 0.00601 (inactive).
As for `CC(C)OC(=O)CSc1nnc(-c2ccco2)n1N`, the cell count in experiment [1] was 618. Moreover, the inhibition was 0% (inactive) in experiment [1], -1% (inactive) in experiment [3], 0.828% (inactive) in experiment [7] and 17% (inactive) in experiment [8]. Also, the inhibition of aggregation in experiment [2] is 7.4% (inactive). Besides, the nuclei count in experiment [2] was determined as 93.2%; in experiment [3], 97.5%. Moreover, the fluorescence slope in experiment [4] is -0.422 (inactive). In addition, in experiment [5], the NADPH fluorescence slope is -2.8e-05 (inactive). For the same compound, the slope in experiment [6] was 0.00405 (inactive).
As for `COc1ccc(CCNC(=O)c2cc(C(C)C)on2)cc1OC`, the cell count in experiment [1] was determined as 825. The inhibition in experiment [1] was 9.2% (inactive); in experiment [3], 2.8% (inactive); in experiment [7], 2.63% (inactive); in experiment [8], 18.2% (inactive). Moreover, the inhibition of aggregation in experiment [2] was -27% (inactive). Besides, the figures for the nuclei count in experiment [2] and in experiment [3] were 102% and 110%, respectively. Further, the fluorescence slope in experiment [4] is -0.567 (inactive). Further, in experiment [5], the NADPH fluorescence slope was -1.2e-05 (inactive). For the same compound, in experiment [6], the slope is 0.00632 (inactive).
With `COCC(C)NC(=O)CCS(=O)(=O)c1nc(-c2ccc(OC)cc2)cc(C(F)(F)F)n1` (centres undefined), in experiment [1], the cell count was determined as 638. The inhibition in experiment [1] was 7.9% (inactive); in experiment [3], -37.9% (inactive); in experiment [7] it was 17.7% (inactive); in experiment [8], 1.39% (inactive). Also, the inhibition of aggregation in experiment [2] was 2.6% (inactive). Also, the nuclei count was determined as 96.3% in experiment [2] and 192% in experiment [3]. Further, in experiment [4], the fluorescence slope was -0.323 (inactive). Moreover, the NADPH fluorescence slope in experiment [5] is -2.1e-05 (inactive). The slope in experiment [6] was 0.00386 (inactive).

For orientation: inhibition means the drop in the measured response relative to a control, in per cent.

The record behind these values is PubChem BioAssay.
